This passage reports growth results from PubChem BioAssay (NCI).

Compounds without any hit were thinned out: in the full panel of roughly 83,000, 20% have a hit.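 Growth was measured after 48 h exposure to one concentration of compound in 96-well plates. Values under 10 count as active.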 A number with no mark means an inactive call. Activity calls are given as the source filed them.

Holding throughout (assay): NCI-60 one-dose screen, 48 h (100 = growth as untreated, 0 = no growth, -100 = all killed)
Common to all, as to details: 10 µM unless noted

Assay [1] has as its system DU-145 prostate.
Assay [2] concerns K-562 leukemia.
The test system of assay [3] is MALME-3M melanoma.
In assay [4] the test system is MDA-MB-231 breast.
For assay [5], the system named is SF-268 CNS.
Assay [6] has as its system SF-295 CNS.
Assay [7] concerns SF-539 CNS.
Assay [8] deals with UACC-257 melanoma.
The subject of assay [9] is M14 melanoma.
The subject of assay [10] is RXF 393 renal.

As for `NS(=O)(=O)c1ccc(N2CC(c3nc4ccccc4[nH]3)CC2=O)cc1` (stereo not drawn), the growth in assay [1] was 109%; in [2] it was 97.2%; in assay [3], 92.9%; in assay [4], 85.4%; in assay [5], 96.1%; in assay [6], 99.9%. Besides, the growth in [7] is 96.6%; in assay [8], 109%; in assay [9], 96.9%.

Turning to `COc1ccc(NC(=O)c2ccc(-c3ccccc3)cc2)c(C(N)=O)c1`, the growth in assay [1] is 102%; in [2], 92.5%; in [3], 91.6%; in assay [4], 91.3%; in [5], 113%; in assay [6], 99.3%. In addition, the growth in assay [7] is 97.4%; in assay [8], 102%; in assay [9], 110%.

For the compound `CCCCCc1c(C)[nH]c(/C=C2\N=C(c3ccc[nH]3)C=C2Oc2ccc(Cl)cc2)c1C`, the growth in assay [1] was 3.42% [100 µM] (active); in assay [2] it was 0.896% [100 µM] (active); in assay [3] it was -59.3% [100 µM] (active); in [4] it was -38.7% [100 µM] (active); in [10] it was -2.91% [100 µM] (active); in [5] it was -72.6% [100 µM] (active). Further, the growth in assay [6] is -72.9% [100 µM] (active); in assay [8], -25.4% [100 µM] (active); in [9] it was -88.5% [100 µM] (active).

For the compound `COc1cc2c(cc1OC)C(CC1(O)CCCCC1)N(S(=O)(=O)c1ccc(C)cc1)CC2` (stereo not drawn), the growth in assay [1] is 32.3% [100 µM]; in assay [2], 10.8% [100 µM]; in assay [3] it was 18.9% [100 µM]; in assay [4], 40.8% [100 µM]; in assay [10], 48.9% [100 µM]; in assay [5] it was 26.3% [100 µM]. In addition, the growth in assay [6] was 3.6% [100 µM] (active); in assay [8], 22.4% [100 µM]; in [9], 13% [100 µM].

For the compound `CSc1nc(-c2ccc(O)cc2O)c2c(=O)[nH]c(Nc3ccc(S(=O)(=O)Nc4nc(C)cc(C)n4)cc3)nc2n1`, the growth was 95.1% in assay [1]; 99.4% in [2]; 79.8% in [3]; 100% in [4]; 115% in assay [10]; 101% in assay [5]. The growth in [7] is 108%; in assay [8] it was 124%.

Turning to `COc1ccc(NC(=O)c2ccccc2-c2ccccc2)c(C(N)=O)c1`, the growth in assay [1] was 29.6%; in [2], 14.2%; in [3], 34.3%; in assay [4] it was 54.1%; in [5] it was 49.5%; in assay [6], 17.4%. Besides, the growth in [7] is -1.25% (active); in assay [8], 49.7%; in assay [9], 18.2%.

In the case of `C1CCC(C(CC2CCCCN2)C2CCCCC2)CC1` (stereo not drawn), the growth was 14% in [1]; -64.9% (active) in assay [2]; -73.2% (active) in assay [3]; 1.11% (active) in [4]; 49.9% in [5]; -62.9% (active) in assay [6]. The growth in [7] is -35.9% (active); in [9] it was -88.2% (active).

As to `C1=C(Cc2ccccc2)n2cnc3ncnc(c32)S1`, the growth in assay [1] is 27.3%; in assay [2] it was 14.4%; in assay [3], 68%; in assay [4] it was 35.1%; in assay [5], 71.9%; in [6], 30%. Also, the growth in [7] was 43.2%; in assay [8], 74.9%; in assay [9], 13.2%.

As to `C=CCNC(=O)/C(=C/c1cccc([N+](=O)[O-])c1)NC(=O)c1ccccc1`, the growth in assay [1] was 116%; in assay [2], 108%; in [3], 102%; in assay [4] it was 116%; in assay [5], 99%; in [6], 103%. In addition, the figures for the growth in [7], in assay [8] and in assay [9] were 92.5%, 7.53% (active) and 88.8%, respectively.

For `Clc1ccc2nc(CI)c(CI)nc2c1`, the growth is 86.1% in assay [1]; -20.1% (active) in assay [2]; 74.6% in assay [3]; 74.4% in [4]; 73.7% in [5]; 88.8% in [6]. Besides, the values for the growth in assay [7], in assay [8] and in assay [9] were 100%, 86.2% and 48.9%, respectively.

On to `O=C(/C=C(\Nc1ccccc1)c1ccccc1)c1cn(-c2ccc([N+](=O)[O-])cc2)nn1`, for which the growth in [1] was 125%; in [2] it was 73.8%; in [3], 103%; in assay [4], 103%; in [5], 98.3%; in assay [6], 73.3%. Besides, the growth in [7] is 94.9%; in assay [8], 42.4%; in assay [9] it was 97.6%.

Regarding `O=C(O)c1ccc(CNS(=O)(=O)c2ccc3ccccc3c2)cc1`, the growth in assay [1] was 93.7%; in assay [2] it was 94.5%; in assay [3], 93.7%; in assay [4] it was 105%; in [5], 96.2%; in [6], 105%. For the same compound, the figures for the growth in assay [7], in [8] and in assay [9] were 106%, 99.1% and 103%, respectively.

`NS(=O)(=O)c1ccc(-n2ncc3c(SCc4ccccc4)ncnc32)cc1`: the growth was 78.1% in [1]; 74.8% in assay [2]; 82.8% in [3]; 91.4% in assay [4]; 96.2% in [5]; 64.7% in assay [6]. Moreover, the growth in assay [7] is 91.6%; in assay [8], 56.6%; in assay [9] it was 67%.

With `CCN(CC)CCOCC[C@H]1CC[C@H]2[C@@H]3[C@H](C)Cc4cc(OS(N)(=O)=O)ccc4[C@H]3CC[C@]12C`, the growth is -58.6% (active) in [1]; -63.8% (active) in [2]; -67.5% (active) in assay [3]; -67.3% (active) in assay [4]; -80.2% (active) in [5]; -65% (active) in assay [6]. Moreover, the growth in assay [7] is -96.1% (active); in assay [9] it was -97.1% (active).
